Screens from PubChem BioAssay.
This is a sample that favours compounds with a hit; in the whole collection about 8.8% have one here.
HT1080 IDH1KD tx: kills HT-1080 cells with IDH1 knockdown | hit rate 2% among 360,000 | Potency, µM (highest dose often 46.1 µM), inactives show top-dose activity, negative = toxicity, most hits filed as cytotoxic | HT-1080 IDH1 knockdown viability, ATP luminescence, 48 h;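 note: potency is the fitted concentration of half-maximal effect; 0% = DMSO wells and -100% = cell-free medium wells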
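HT-1080-IDH1KD cells (IDH1 knocked down), 750/well in RPMI with 5% FBS, treated with compound 48 h at 37 degrees C. Viability by CellTiter-Glo luminescence, normalised to DMSO and no-cell wells; concentration-response curves classed.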
KB-3-1 tox: KB-3-1 parental cell cytotoxicity. KB-3-1 viability, CellTiter-Glo ATP luminescence, 72 h. Potency, µM (doses to about 46.1 µM), most hits filed as cytotoxic. hit rate 1.4% among 400,000; note: potency is the fitted concentration of half-maximal effect; nearly all actives have a fitted effect of over 60% in size
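Luminescent ATP read-out (CellTiter-Glo) measures survival of drug-naive KB-3-1 cells after 72 h compound exposure at 37 °C. Titration series was screened from lowest to highest concentration, with DMSO vehicle plates as background controls.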
HT1080NT lethal: kills 2HG-producing HT-1080-NT fibrosarcoma cells; hit rate 1.6% among 360,000; HT-1080-NT fibrosarcoma viability, CellTiter-Glo ATP luminescence, 48 h; Potency, µM (highest dose often 46.1 µM), without a hit: at the top dose activity, negative = less viability, hits mostly cytotoxic;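 note: NT is the 2HG producing partner of a matched IDH1 knockdown line; potency is the fitted concentration of half-maximal effect; 0% = DMSO-treated cells and -100% = media-only wells without cells; nearly all actives have a fitted effect of over 55% in size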
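Toxicity toward the 2HG-producing NT line was scored as %Activity, normalised to DMSO and no-cell wells, from CellTiter-Glo luminescence after 48 hours' treatment.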
IL1B secr inh: blocks inflammasome-driven IL-1 beta release. activity change, % at 57.5 µM. hit rate 4.7% among 360,000. THP-1 LPS/ATP IL-1B secretion, AlphaLISA, 16 h; active compounds read low; in the data active = activity change below about -50%; inconclusive = mostly about -30% to -49%
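THP-1 cells pretreated 1 hr with compounds (up to 57.5 uM final), then stimulated with LPS (250 ng/mL final) plus ATP (1.25 mM final); secreted IL-1B measured by AlphaLISA after 16 hr, decreased signal indicating inhibition.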
KB-V1 MDR tox: kills drug-selected multidrug resistant KB-V1 cells; KB-V1 MDR cells viability, CellTiter-Glo, 72 h; Potency, µM (doses to about 46.1 µM), actives largely listed as cytotoxic; hit rate 3.4% among 400,000; AID 1347076; note: potency is the fitted concentration of half-maximal effect; nearly all actives have a fitted effect of over 60% in size
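Drug-selected KB-V1 cells, grown in DMEM lacking phenol red with 10% FBS, receive compound titrations; after three days at 37 degrees C, surviving cell ATP is quantified by CellTiter-Glo luminescence and responses normalized and curve-fitted.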
* marks the source's active call; other numbers are inactive results; ! = repeats disagree. Unless noted, calls come from the whole dose curve; as a rule, active = well fitted curve in the direction sought with a large enough effect; inconclusive = small, poorly fitted or top-dose-only effect, or another doubt; inactive = no such curve, though single readings can be large; an effect the other way counts as inactive or inconclusive. Unless noted, % is set by controls: 0 for no effect and ±100 for the full control effect.

How did CCO[C@H]1OC(C(=O)N2CCN(Cc3ccccc3)CC2)=C[C@@H](C2CCCCC2)[C@@H]1CCCO do in these assays?
HT1080 IDH1KD tx: -4.3%; KB-3-1 tox: inactive; HT1080NT lethal: -1.8%; IL1B secr inh: -60.2*; KB-V1 MDR tox: inconclusive

How did COCC(=O)N/N=C\c1ccc(OC/C=C/c2ccccc2)c(OC)c1 do in these assays?
HT1080 IDH1KD tx: -16.8%; KB-3-1 tox: inactive; HT1080NT lethal: -11.2%; IL1B secr inh: inactive; KB-V1 MDR tox: 11.6µM*

What do the screens show for `CCCCn1c(N)c(N(CC(C)C)C(=O)C2CCN(S(=O)(=O)c3ccc(C)c(C)c3)CC2)c(=O)[nH]c1=O`?
HT1080 IDH1KD tx: 1.0%; KB-3-1 tox: inactive; HT1080NT lethal: 13.7%; IL1B secr inh: inconclusive; KB-V1 MDR tox: inconclusive

What do the screens show for `CCCn1c(=O)c(C(=O)NCc2cccnc2)c(O)c2ccccc21`?
HT1080 IDH1KD tx: -1.9%; KB-3-1 tox: inactive; HT1080NT lethal: 14.9%; IL1B secr inh: 94.2; KB-V1 MDR tox: 10.3µM*

Results for CCC(C)c1ccc(NC(=S)NN2CCOCC2)cc1 (stereo unspecified) ?
HT1080 IDH1KD tx: 13.6%; KB-3-1 tox: inactive; HT1080NT lethal: 10.8%; IL1B secr inh: 0.0; KB-V1 MDR tox: inactive

How did CCN(CC)S(=O)(=O)c1ccc(N2CCOCC2)c(NC(=O)CCC2CCCCC2)c1 do in these assays?
HT1080 IDH1KD tx: -0.4%; KB-3-1 tox: inactive; HT1080NT lethal: 2.6%; IL1B secr inh: -13.4; KB-V1 MDR tox: inactive

What do the screens show for `Cn1c(=O)c(C(=O)NC2CCCCCCC2)c(O)c2ccccc21`?
HT1080 IDH1KD tx: -1.9%; KB-3-1 tox: inactive; HT1080NT lethal: 4.7%; IL1B secr inh: 5.6; KB-V1 MDR tox: 20.6µM*

What do the screens show for `CC1(CNC(=O)C(=O)NCC2(C)CO2)CO1` (stereo unspecified)?
HT1080 IDH1KD tx: -17.9%; KB-3-1 tox: inactive; HT1080NT lethal: 1.7%; IL1B secr inh: -0.7; KB-V1 MDR tox: inactive

Results for CCN(CC)CCNCc1ccc(-c2ccc(Cl)cc2)o1 ?
HT1080 IDH1KD tx: inconclusive; KB-3-1 tox: inactive; HT1080NT lethal: 15.8µM*; IL1B secr inh: -4.3; KB-V1 MDR tox: inactive

What do the screens show for `O=C(Nc1ccc2c(c1)OCO2)c1cc(-c2ccc(O)cc2)on1`?
HT1080 IDH1KD tx: 2.06µM*; KB-3-1 tox: inactive; HT1080NT lethal: 2.06µM*; IL1B secr inh: -11.4; KB-V1 MDR tox: inactive

Results for O=C(c1sccc1Br)N1CCN(Cc2ccc3c(c2)OCO3)CC1 ?
HT1080 IDH1KD tx: -15.2%; KB-3-1 tox: inactive; HT1080NT lethal: -0.6%; IL1B secr inh: -71.1*; KB-V1 MDR tox: inconclusive

Results for O=C1C(Cl)=C(NCCc2ccccc2)C(=O)c2ccccc21 ?
HT1080 IDH1KD tx: inconclusive; KB-3-1 tox: inconclusive; HT1080NT lethal: 9.2µM*; IL1B secr inh: inconclusive; KB-V1 MDR tox: inconclusive

Results for O=C(NC1CCC(O)CC1)c1ccc(Br)o1 (stereo unspecified) ?
HT1080 IDH1KD tx: -6.4%; KB-3-1 tox: inactive; HT1080NT lethal: 1.5%; IL1B secr inh: 17.9; KB-V1 MDR tox: inactive

Results for CC(=O)NCc1ccc(C(=O)COC(=O)COc2ccc(Cl)c(C)c2)s1 ?
HT1080 IDH1KD tx: 0.0%; KB-3-1 tox: inactive; HT1080NT lethal: 5.2%; IL1B secr inh: 4.7; KB-V1 MDR tox: inactive

Results for COc1ccc(CNC(=O)c2cc3cccc4c3n2CC(C)S4)cc1 (stereo unspecified) ?
KB-3-1 tox: inactive; KB-V1 MDR tox: inactive

What do the screens show for `O=S1(=O)CCOCCCN1Cc1cccc(Cl)c1`?
KB-3-1 tox: inactive; KB-V1 MDR tox: inactive

What do the screens show for `COc1ccc(Nc2cc(C)nc3ncnn23)cc1`?
HT1080 IDH1KD tx: 12.8%; KB-3-1 tox: inactive; HT1080NT lethal: 24.1%; IL1B secr inh: -11.1; KB-V1 MDR tox: inactive

Results for CCOc1ccc(S(=O)(=O)Nc2cc(Cl)ccc2O)cc1 ?
HT1080 IDH1KD tx: 23.1µM*; KB-3-1 tox: inconclusive; HT1080NT lethal: inconclusive; IL1B secr inh: 18.5; KB-V1 MDR tox: inactive

Results for CCOc1ccc2nc(C)cc(Nc3cccc([N+](=O)[O-])c3)c2c1 ?
HT1080 IDH1KD tx: 18.4µM*; KB-3-1 tox: inactive; HT1080NT lethal: -27.5%; IL1B secr inh: -117.9*; KB-V1 MDR tox: 14.6µM*

How did COc1ccc2c(c1OC)C(=O)N1c3ccccc3C(=O)N(c3ccccc3F)C21 (stereo unspecified) do in these assays?
HT1080 IDH1KD tx: -0.3%; KB-3-1 tox: inactive; HT1080NT lethal: -23.0%; IL1B secr inh: -22.3; KB-V1 MDR tox: 5.8µM*

What do the screens show for `Cc1cccc(NC(=O)CSc2ncnc3sc(C)c(C)c23)n1`?
HT1080 IDH1KD tx: -12.9%; HT1080NT lethal: -8.0%; IL1B secr inh: -3.1

What do the screens show for `CN(C)S(=O)(=O)c1cccc(-c2nnc(-c3ccccc3)o2)c1`?
HT1080 IDH1KD tx: -11.0%; KB-3-1 tox: inactive; HT1080NT lethal: -5.8%; IL1B secr inh: 4.2; KB-V1 MDR tox: 23.1µM*

What do the screens show for `CN(C(=O)/C=C/c1ccc(F)cc1)C1CCCCC1`?
HT1080 IDH1KD tx: 8.4%; KB-3-1 tox: inactive; HT1080NT lethal: 13.2%; IL1B secr inh: inconclusive; KB-V1 MDR tox: inactive

How did CC1=C(C(=O)NCc2cccc(Cl)c2)C2(CCCCCC2)OC1=O do in these assays?
KB-3-1 tox: inactive; KB-V1 MDR tox: inactive

What do the screens show for `CC1(C)N=C(SCC(=O)Nc2ccc(Cl)cc2Cl)C(c2ccccc2)=N1`?
HT1080 IDH1KD tx: -2.3%; KB-3-1 tox: inactive; HT1080NT lethal: 0.1%; IL1B secr inh: -86.8*; KB-V1 MDR tox: 20.6µM*

How did COCCCN1CCN(C2Cc3ccccc3Sc3ccc(Cl)cc32)CC1 (stereo unspecified) do in these assays?
HT1080 IDH1KD tx: -10.6%; KB-3-1 tox: inconclusive; HT1080NT lethal: -2.0%; IL1B secr inh: -11.9; KB-V1 MDR tox: inconclusive

Results for CC(=O)c1cc(-c2ccccc2)n(CC(=O)N2CCN(C3CCCC3)CC2)c1C ?
HT1080 IDH1KD tx: -2.0%; KB-3-1 tox: inactive; HT1080NT lethal: 5.3%; IL1B secr inh: -14.8; KB-V1 MDR tox: inactive

Results for O=C(CN1C(=O)C2C3C=CC(C3)C2C1=O)OCC(=O)c1ccc(Cl)c([N+](=O)[O-])c1 (stereo unspecified) ?
HT1080 IDH1KD tx: -13.6%; KB-3-1 tox: inactive; HT1080NT lethal: 2.6%; IL1B secr inh: -78.4*; KB-V1 MDR tox: inactive

What do the screens show for `Cc1cc(C)c2nc(NC(=O)c3ccc(OCC4CCCO4)cc3)sc2c1` (stereo unspecified)?
HT1080 IDH1KD tx: inconclusive; KB-3-1 tox: inactive; HT1080NT lethal: 0.0%; IL1B secr inh: -15.6; KB-V1 MDR tox: inactive

Results for CCOC(=O)c1c(C)[nH]c(C)c1S(=O)(=O)N1CCCC(C(=O)NCc2ccc(N(C)C)cc2)C1 (stereo unspecified) ?
KB-3-1 tox: inactive; KB-V1 MDR tox: inactive
